PubChem BioAssay
The source made the active and inactive calls. Cut-off read from the data, not from the text of the source: active = inhibition above about 44%; inactive = the rest.

molecular target: Steroidogenic factor 1 (Homo sapiens) (UniProt Q13285); assay: inverse agonism at SF1 nuclear receptor – cell-based, luminescence, high throughput, counter-screen for LRH-1 inverse agonist project (AID 651614); conditions: cell-based SF1 luciferase reporter, at 3.6 µM, active compounds read high;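 note: cells cotransfected with StAR promoter reporter and SF1 expression vector; 0% = vehicle on cells with receptor and 100% = vehicle on cells lacking receptor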
Sequence (Q13285 whole entry, looked up): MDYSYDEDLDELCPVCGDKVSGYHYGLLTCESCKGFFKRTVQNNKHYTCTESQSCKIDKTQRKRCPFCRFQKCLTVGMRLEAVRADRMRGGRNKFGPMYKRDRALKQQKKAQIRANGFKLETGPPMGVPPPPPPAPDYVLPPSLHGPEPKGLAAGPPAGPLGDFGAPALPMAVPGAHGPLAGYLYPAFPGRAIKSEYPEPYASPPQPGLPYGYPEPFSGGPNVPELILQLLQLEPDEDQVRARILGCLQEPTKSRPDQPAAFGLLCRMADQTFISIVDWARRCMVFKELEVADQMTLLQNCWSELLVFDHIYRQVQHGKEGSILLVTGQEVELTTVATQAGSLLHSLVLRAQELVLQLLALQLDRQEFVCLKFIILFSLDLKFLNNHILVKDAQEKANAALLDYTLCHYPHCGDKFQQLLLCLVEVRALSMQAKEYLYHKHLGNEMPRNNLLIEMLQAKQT

Row | SMILES | inhibition
1 | CCc1c(O)nc(SCC(=O)Nc2ccc(OC)cc2)n(C2CCCCC2)c1=O | 51.4% (active)
2 | CCCCCCCCn1c2c(c(=N)c3ccccc31)CCC2 | 92.8% (active)
3 | O=C1C=C(N2CCCCCC2)C2(CCCCC2)O1 | 55% (active)
4 | O=C(CSC1=NC2(CCCCCC2)N=C1c1ccccc1)Nc1ccc2c(c1)OCCO2 | 62.2% (active)
5 | O=C(c1ccc([N+](=O)[O-])o1)N1CCN(c2nc3c(Cl)cccc3s2)CC1 | 61.3% (active)
6 | CS(=O)(=O)N1CCN(c2ccc(NC(=O)CSc3nnc(-c4ccco4)o3)cc2)CC1 | 54.1% (active)
7 | COc1cccc(-c2cc(NC=O)c3ncc(-c4ccc(C(C)=O)cc4)n3c2)c1 | 60.1% (active)
8 | Cc1ccccc1C(=O)NC1CCN(CC(=O)Nc2ccc(Br)cc2)CC1 | 53.4% (active)
9 | O=C(c1ccc([N+](=O)[O-])s1)N1CCN(c2ncccn2)CC1 | 41.5% (inactive)
10 | O=C(CSc1ncnc2c1cnn2-c1ccccc1)Nc1ccc2c(c1)OCO2 | 48.5% (active)
11 | COc1ccc2nc(N3CCN(C(=O)c4ccc([N+](=O)[O-])o4)CC3)sc2c1 | 61.8% (active)
12 | Cc1nnsc1C(=O)NC1CCCc2c1cnn2-c1ccc(F)cc1F (stereo unspecified) | 55.4% (active)
13 | CN(C)S(=O)(=O)c1cccc(CSCc2cccc(S(=O)(=O)N(C)C)c2)c1 | 38.9% (inactive)
14 | O=C(CSc1n[nH]c(-c2ccccc2)n1)Nc1ccc(F)cc1F | 50.4% (active)
15 | Cc1c(Cl)cccc1NC(=O)CS(=O)(=O)c1ccccc1 | 55.5% (active)
16 | O=C(CSc1nnnn1C1CCCC1)Nc1ccc2c(c1)OCCO2 | 42.3% (inactive)
